Compounds with a hit are over-represented: about 0.49% of the library has one in this group of screens.
Tb PGK inh: qHTS Assay to Find Inhibitors of Phosphoglycerate Kinase. Potency, µM (titrated, usually from 57.5 µM), most hits filed as inhibitors. PGK/GAPDH coupled, Kinase-Glo luminescence, 60 min. 380,000 compounds, 0.043% hits. Phosphoglycerate kinase, glycosomal (Trypanosoma brucei brucei), P07378; further: nearly all actives have a fitted effect of over 60% in size
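Recombinant glycosomal PGK reaction used 1,3-bisphosphoglycerate generated in-well by GAPDH (100nM final) in 100mM TEA pH 7.6, 5mM MgCl2, 0.01% Tween-20. After 60 minutes at room temperature, ATP was read by Kinase-Glo Plus luminescence end-point.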
mIDH1 inhibitor: qHTS for Inhibitors of mutant isocitrate dehydrogenase 1 (IDH1): qHTS. Isocitrate dehydrogenase [NADP] cytoplasmic (Homo sapiens), O75874. IDH1-R132H enzyme, NADPH consumption, diaphorase/resazurin fluorescence. Potency, µM (doses to about 76.6 µM), most hits filed as inhibitors. 390,000 compounds, 0.093% hits. AID 602179, 2012; further: nearly all actives have a fitted effect of over 65% in size
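IDH1-R132H (0.5 ug/mL dispensed) in pH 7.5 Tris buffer was preincubated 30 min with compound, then given a substrate mix of 0.016 mM NADPH and 2 mM alpha-KG for 80 min at room temperature; remaining NADPH was read by diaphorase/resazurin fluorescence.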
Vif-APOBEC3F blk: qHTS for Inhibitors of Vif-A3F Interactions: qHTS; Potency, µM (titrated, usually from 46.1 µM); HeLa A3F-eYFP + Vif (tagged APOBEC3F with the HIV-1 protein that degrades it), YFP fluorescence increase; 390,000 compounds, 0.2% hits; further: nearly all actives have a fitted effect of over 65% in size
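HeLa cells stably expressing A3F-eYFP plus Vif, plated and incubated overnight at 37 deg C, then exposed to compounds overnight at 37 deg C. Blocked degradation read as raised yellow fluorescence (Ex 488/Em 500-530).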
LDHA block: qHTS assay for inhibitors of human lactate dehydrogenase; L-lactate dehydrogenase A chain (Homo sapiens), P00338; purified LDHA, NADH/diaphorase-resazurin fluorescence; stronger effect = lower value; activity change, % (values are at about 110 or 230 µM); 480,000 compounds, 0.15% hits; AID 1347041, 2019; in the data active means activity change below about -30%; inconclusive means mostly about -25% to -30%
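Human LDH5 (2 nM) was incubated with 0.06 mM NADH and 0.2 mM pyruvate for 5 min at room temperature in Tris pH 7.4. Remaining NADH was coupled through diaphorase/resazurin, and resorufin fluorescence was read at 0 and 20 min.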
Pin1 inhibitor: qHTS Assay to Find Inhibitors of Pin1 | 390,000 compounds, 0.009% hits | Potency, µM (top dose mostly 115 µM), usual class: inhibitors | Pin1 FP peptide displacement, HiFluor488, 10 min | Peptidyl-prolyl cis-trans isomerase NIMA-interacting 1 (Homo sapiens), Q13526 | AID 504891, 2011; active means well fitted inhibition curve with a large enough effect in the polarisation, with a control signal flat, not every such curve was filed as active; inconclusive means small, poorly fitted or top-dose-only effect, or effect the other way, or a change in a side signal; inactive means no such curve, though single readings can be large or run the other way; the % refers to the polarisation
Target sequence (Q13526 whole entry, looked up): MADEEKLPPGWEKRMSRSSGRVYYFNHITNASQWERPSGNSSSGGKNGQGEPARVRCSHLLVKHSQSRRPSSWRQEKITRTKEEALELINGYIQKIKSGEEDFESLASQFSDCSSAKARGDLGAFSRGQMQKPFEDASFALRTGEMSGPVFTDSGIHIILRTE
Vif-A3G inh: qHTS for Inhibitors of Vif-A3G Interactions: qHTS; DNA dC->dU-editing enzyme APOBEC-3G (Homo sapiens), Q9HC16; HeLa A3G-eYFP + Vif (tagged APOBEC3G with the HIV-1 protein that degrades it), YFP fluorescence, overnight; Potency, µM (series often up to 46.1 µM), most hits filed as inhibitors; 410,000 compounds, 0.076% hits; AID 602310, 2012; further: nearly all actives have a fitted effect of over 60% in size
Target sequence (Q9HC16 whole entry, looked up): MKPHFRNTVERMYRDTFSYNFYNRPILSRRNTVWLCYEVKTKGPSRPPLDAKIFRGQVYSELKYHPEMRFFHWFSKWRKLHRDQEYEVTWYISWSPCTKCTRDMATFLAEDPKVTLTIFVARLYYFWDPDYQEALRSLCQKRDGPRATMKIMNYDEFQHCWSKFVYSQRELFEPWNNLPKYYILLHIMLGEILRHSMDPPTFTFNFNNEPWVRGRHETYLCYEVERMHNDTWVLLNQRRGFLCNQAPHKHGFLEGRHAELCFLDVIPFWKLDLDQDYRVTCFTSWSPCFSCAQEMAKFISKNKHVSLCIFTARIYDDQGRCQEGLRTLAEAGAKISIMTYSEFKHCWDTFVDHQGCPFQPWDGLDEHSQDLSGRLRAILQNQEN
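HeLa cells stably expressing Vif and C-terminally eYFP-tagged A3G, seeded overnight at 37 deg C, then exposed to compound by pintool overnight at 37 deg C. Rise in yellow fluorescence (Ex 488/Em 500-530, Acumen) marks blocked Vif-driven A3G degradation.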
Numbers stand for hits; i = inactive; ? = inconclusive; nt = no result given. Unless noted, the call rests on the fitted dose curve; in most records, active means well fitted curve in the direction sought with a large enough effect; inconclusive means small, poorly fitted or top-dose-only effect, or another doubt; inactive means no such curve, though single readings can be large; an effect the other way counts as inactive or inconclusive.

SMILES	Tb PGK inh	mIDH1 inhibitor	Vif-APOBEC3F blk	LDHA block	Pin1 inhibitor	Vif-A3G inh
NC1=NC(=Nc2cccc(S(N)(=O)=O)c2)c2ccccc21	i	i	i	i	i	i
Cc1oc2cc(OCCN3CCN(C)CC3)ccc2c(=O)c1-c1ccc(Cl)cc1	nt	nt	nt	i	nt	nt
O=C(Nc1ccc2ncccc2c1)c1ccccc1Cl	nt	i	i	-42	i	i
c1ccc2c(c1)Cc1cc3ccccc3nc1-2	i	i	10µM	i	i	?
O=C(NCC(c1ccccc1)N1CCOCC1)c1cc(-c2cccs2)on1 (configuration not stated)	nt	nt	nt	-32	nt	nt
O=C(O)C1=CCC=CC1C(=O)O (configuration not stated)	13µM	i	i	i	nt	i
CCCOc1ccc(-c2nc(C#N)c(NCCN(C)C)o2)cc1	nt	nt	nt	-32	nt	nt
Cc1ccc(NC(=O)CO/N=C/c2ccc(N(C)C)cc2)cc1	i	i	25µM	i	?	?
Cc1ccc2nc(-c3ccc4c(c3)OCO4)cc(C(=O)O)c2c1	nt	nt	nt	i	nt	nt
CCCOc1ccc(-c2nc(C#N)c(NCCCN(CC)CC)o2)cc1	nt	nt	nt	i	nt	nt
Cc1c2ccccc2nc2c(F)c(NC(C)C)c(F)c(F)c12	i	i	13µM	i	?	?
CC12CCC(C/C1=N\NC(=O)c1ccccc1)C2(C)C (configuration not stated)	nt	nt	nt	i	nt	nt
CCN(CC)CCCNc1ccc2ncn3c4ccc(O)cc4c(=O)c1c23	i	i	22.4µM	i	nt	?
COc1cc(N2N=C(c3ccccc3)CC2c2ccccc2)c(C=O)cc1C=O (configuration not stated)	i	i	i	i	i	i
O=c1oc2c(O)c(O)cc3c(=O)oc4c(O)c(O)cc1c4c23	0.89µM	i	i	?	?	i
CCN1CCCC1CNC(=O)CC(C)C (configuration not stated)	nt	nt	nt	i	nt	nt
CCc1cc2c(=O)n(Cc3ccco3)c(SCC(=O)NCC3CCCO3)nc2s1 (configuration not stated)	i	i	i	i	i	i
CC(C)(C)C(=O)c1sc2nc(-c3cccs3)cc(C(F)(F)F)c2c1N	i	i	2.8µM	i	?	?
O=C(N/N=C/c1cn(Cc2cccc(F)c2)c2ccccc12)c1cc(O)cc(O)c1	4.47µM	i	i	i	nt	i
Cc1ccc2c(c1)N(C)/C(=C/c1cccc[n+]1CCO)S2	i	i	13µM	i	i	?
CC(C)c1ccc(-n2ncc3c(=O)n(CC(=O)Nc4cc(F)ccc4Cl)cnc32)cc1	nt	nt	nt	i	nt	nt
Cc1ccc2nc(N3C(=O)C(O)=C(C(=O)c4ccco4)C3c3ccc(O)cc3)sc2c1 (configuration not stated)	nt	nt	nt	i	nt	nt
COc1ccc(C(=O)NC(NC(=S)Nc2ccc(S(N)(=O)=O)cc2)C(Cl)(Cl)Cl)cc1 (configuration not stated)	i	i	i	-34	?	i
COCC(C)NCC(=O)NC(C)CCc1ccccc1 (configuration not stated)	i	i	i	-30	i	i
COc1ccc2c(c1)N(C)/C(=C/c1cccc[n+]1C)S2	i	i	?	i	i	13µM
SMILES	Tb PGK inh	mIDH1 inhibitor	Vif-APOBEC3F blk	LDHA block	Pin1 inhibitor	Vif-A3G inh
CN(C)c1ccc2c(c1)OC(N)=C(C#N)C2c1cccc(F)c1 (configuration not stated)	i	i	22µM	i	?	?
CN(C)c1ccc(/C=C/c2cc(/C=C/c3ccc(N(C)C)cc3)c3ccccc3n2)cc1	nt	nt	nt	i	nt	2.8µM
O=[N+]([O-])c1cccc(C2C3CCC/C(=C\c4ccco4)C3=NN2c2ccccc2)c1 (configuration not stated)	nt	nt	nt	i	nt	nt
N#Cc1c(C(F)(F)F)cc(-c2ccc(F)cc2)nc1SCC(=O)Nc1ccccc1	i	i	i	i	?	i
N#Cc1c(C(F)(F)F)cc(-c2ccc(F)cc2)nc1SCC(=O)O	i	i	i	i	i	i
CCCCCn1c(NC(=O)c2ccco2)c(S(=O)(=O)c2ccc(C)cc2)c2nc3ccccc3nc21	nt	i	i	i	i	i
CCOC(=O)C1C(=O)C=C(/C=C/c2ccc(N(C)C)cc2)CC1c1ccccc1 (configuration not stated)	i	i	2.8µM	i	?	?
CC(=O)SC1CC(=O)N(c2c(C)cccc2C)C1=O (configuration not stated)	i	i	i	i	i	i
O=C(/C=C/c1ccco1)Nc1cccc(C(=O)Nc2ccccc2C(=O)O)c1	31.6µM	i	i	?	?	i
Cc1ccc(F)c(NC(=O)CCNC(=O)c2cccs2)c1	nt	nt	nt	i	nt	nt
Cc1ccc(C(=O)Nc2nc3nc(C)cc(=O)n3[nH]2)cc1	i	i	i	-70.4	i	i
CCOc1cc(N(CC)CC)ccc1/C=C(/C#N)c1nc2ccccc2[nH]1	i	i	3.5µM	i	?	?
O=C(c1ccncc1)N1CCN(C2CCC(c3ccccc3)CC2)CC1 (configuration not stated)	i	i	i	-32	i	i
O=C1ON=C(c2ccc([N+](=O)[O-])cc2)/C1=C/c1ccccc1O	i	i	i	-43	i	i
NCCCCOc1ccc(OCc2ccccc2)cc1	nt	nt	nt	i	nt	nt
CCN(C)Cc1cccc(CNC(=O)c2cc(C)nc3ccccc23)c1	nt	nt	nt	i	nt	nt
OC(CNCC(c1ccco1)N1CCCCC1)c1ccccc1 (configuration not stated)	i	i	i	-31	i	i
COc1cc(N(C)C)c(OC)cc1/C=C/c1ccnc2ccccc12	nt	nt	nt	i	nt	7.1µM
Cc1ccc(SCc2[nH]nc3c2C2(CCSCC2)C(C#N)=C(N)O3)cc1	i	i	i	i	i	i
CCCCOc1ccc2c(c1)/C(=C(\C(Cl)=C(Cl)Cl)[N+](=O)[O-])N2	i	i	22µM	i	?	?
COc1ccc(N=Cc2c(O)n(-c3cccc(C)n3)c(=O)c3ccccc23)cc1	i	i	i	i	i	i
Cc1cc(C)c2nc(N3C(=O)C(O)=C(C(=O)c4ccco4)C3c3ccc(O)cc3)sc2c1 (configuration not stated)	i	46µM	i	i	?	i
Cc1ccc(OCc2nc(C#N)c(NCCN3CCOCC3)o2)cc1	nt	nt	nt	i	nt	nt
Cc1cc(=O)oc2cc(OCC(=O)N3c4ccccc4CC3C)ccc12 (configuration not stated)	i	i	i	i	i	4µM

Source: PubChem BioAssay
